# Data taken from PubChem BioAssay.
# A number with no mark means an inactive call. Some of the results follow. Active and inactive are the calls of the source.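 How the source made its calls, unless noted: active means activation above a set limit carried over from the earlier primary STAT1 screen (cut at about 140% in these data); inactive means the rest.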
# Tests used:
# [1] = potentiators of IFN-gamma STAT1 reporter activity – cell-based, HTS, luciferase reporter, confirmation (AID 1262); conditions: NIH 3T3 STAT1-luciferase reporter, IFN-gamma potentiation, luminescence; at 5.7 µM; stronger effect = higher value; 100% = IFN-gamma EC80 alone, no compound;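 further: simple ratio to median IFN-gamma plus DMSO wells so 0% means no light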
# [2] = enhancement of NF-kB transcriptional signalling – cell-based, HEK293T, luciferase luminescence, TNF-alpha, counter-screen for STAT1 activator project (AID 1306;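 active means activation above the mean of solvent-only control wells plus 3 SD, set per campaign, cut at about 130% in these data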;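 further: TNF-alpha given at a submaximal dose yielding about 80% of full reporter signal; values are well signal over median control so 100% means no change and 0% no light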); conditions: HEK293T NF-kB luciferase reporter, TNF-alpha stimulated, at 5.7 µM, stronger effect = higher value, 100% = TNF-alpha with vehicle only
# [3] = molecular target: Signal transducer and activator of transcription 3 (Homo sapiens) (UniProt P40763); assay: enhancers of IL-6 STAT3 transcription – U3A cells, luciferase, luminescence, counter-screen for STAT1 activator project, confirmation (AID 1316;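 active means activation above the solvent-only control well mean plus 3 SD, set per plate batch, cut at about 110% in these data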;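 further: 0% = no luminescence and 100% = median IL-6 plus DMSO wells; higher means more STAT3 reporter activation so hits are non-selective activators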); conditions: U3A cells STAT3-luciferase reporter, IL-6, luminescence; at 5.7 µM; stronger effect = higher value; 100 = IL-6 alone, no compound effect; cells lack STAT1
# [4] = molecular target: Oxysterols receptor LXR-beta (Homo sapiens) (UniProt P55055); assay: nonspecific reporter activation via LXR – cell-based, luminescence, HEK293, H. contortus campaign, counter-screen for hcDAF-12 agonist project, confirmation (AID 743027;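 active means mean percent activation of the reporter above a cutoff set as the average over tested compounds plus their standard deviation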); conditions: HEK293 Gal4-LXR tk-luc reporter, 24 h, at 6.8 µM, stronger effect = higher value, normalized: DMSO 0%, positive control 100%
# [5] = system: Nuclear hormone receptor DAF-12 (Haemonchus contortus); assay: hcDAF-12 luciferase reporter activation, retest – cell-based, luminescence, HEK293, lit1-tk-luc, triplicate, confirmation (AID 743032;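 active means mean activation across triplicate tests above the threshold derived from the earlier primary screen, cut at about 5.5% in these data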;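 further: 0% = DMSO only wells and 100% = 3 µM Δ7-dafachronic acid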); conditions: HEK293 hcDAF-12 lit1-tk-luc reporter, at 6.8 µM, stronger effect = higher value, % of Δ7-dafachronic acid response
# [6] = system: DAF-12 nuclear receptor (Heterodera glycines), GAL4-LBD fusion; assay: hgDAF-12 GAL4 fusion reporter activation, retest – cell-based, luminescence, HEK293, GAL4-LBD fusion, confirmation (AID 743050;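 active means mean activation over triplicate wells above the hit cutoff derived from the earlier primary screen, cut at about 11% in these data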;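 further: 0% = DMSO low control and 100% = 2 mM sodium butyrate high control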); conditions: HEK293 GAL4-hgDAF12 luciferase reporter, agonist mode; at 6.8 µM; stronger effect = higher value; percent of butyrate response
# [7] = molecular target: Oxysterols receptor LXR-beta (Homo sapiens) (UniProt P55055); assay: nonspecific reporter activation via LXR – cell-based, luminescence, HEK293, H. glycines campaign, counter-screen for hgDAF-12 agonist project, confirmation (AID 743051;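 active means mean activation of the triplicate above a set limit carried over from the primary screen, none filed active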); conditions: HEK293 Gal4-LXR luciferase reporter, 24 h; at 6.8 µM; stronger effect = higher value
# [8] = suppression of KLF5 promoter-driven luciferase – DLD-1 cells, luminescence, confirmation (AID 1834;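 active means inhibition above a set limit taken from the earlier primary screen, cut at about 63% in these data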;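 further: 0% = DMSO wells and 100% = LY294002 at 200 µM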); conditions: DLD-1 KLF5 promoter firefly luciferase reporter, at 4 µM, stronger effect = higher value
# [9] = IEC-6 intestinal cell killing – luminescence, triplicate, cytotoxicity control for KLF5 inhibitor project (AID 1905; in the data active means inhibition above about 23%;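 further: cells exposed to compounds for 48 hours before viability read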); conditions: IEC-6 rat intestinal cells, viability luminescence; at 4 µM; stronger effect = higher value
# [10] = blockers of IL-6 STAT3 signaling – U3A cells, luciferase, luminescence, confirmation (AID 1265;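 active means inhibition above the hit cutoff computed for the primary STAT3 screen, cut at about 44% in these data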;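 further: 0% = IL-6 plus DMSO and 100% = IL-6 plus nifuroxazide control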); conditions: IL-6 STAT3 luciferase reporter, at 5.7 µM, stronger effect = higher value, cell line lacks STAT1
# [11] = inhibition of TNF-alpha-driven NF-kB transcription – cell-based, HEK293T, luciferase, TNF-alpha stimulus, counter-screen for STAT3 inhibitor project, confirmation (AID 1308;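 active means inhibition above the mean of solvent-only control wells plus 3 SD, cutoff set per campaign, cut at about 13% in these data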;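 further: 0% = TNF-alpha with DMSO and 100% = TNF-alpha with MG high control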); conditions: HEK293T NF-kB luciferase reporter, TNF-alpha induced; at 5.7 µM; stronger effect = higher value
# [12] = inhibition of STAT1-driven transcription – cell-based, NIH 3T3, luciferase luminescence, IFN-gamma, counter-screen for STAT3 inhibitor project, confirmation (AID 1317;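 active means inhibition above the mean plus 3 SD of solvent-only control wells, limit set per screening run, cut at about 16% in these data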;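 further: 0% = DMSO with IFN-gamma and 100% = nifuroxazide control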); conditions: NIH 3T3 STAT1-luciferase reporter, IFN-gamma induced, at 5.7 µM, stronger effect = higher value
# [13] = molecular target: Neuropeptide Y receptor type 2 (Homo sapiens) (UniProt P49146); assay: human Y2 receptor positive modulation or activation – cell-based, confirmation (AID 1539; in the data active means activation above about 33%); conditions: cell-based NPY-Y2 potentiator/agonist assay; at 3.6 µM; stronger effect = higher value
# [14] = molecular target: Neuropeptide Y receptor type 1 (Homo sapiens) (UniProt P25929); assay: human Y1 receptor positive modulation or activation – cell-based, fluorescence, counter-screen for NPY-Y2 potentiator project (AID 1651; in the data active means activation above about 45%;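 further: cells stimulated with submaximal NPY then isoproterenol with phosphodiesterase inhibitor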); conditions: Y1 HEK293-CNG cells, membrane potential fluorescence; at 3.6 µM; stronger effect = higher value
# [15] = molecular target: Neuropeptide Y receptor type 1 (Homo sapiens) (UniProt P25929); assay: human Y1 receptor agonism, CNGC membrane potential – cell-based, fluorescence, selectivity assay for NPY-Y2 potentiator project (AID 1702;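 active means activation above the mean of DMSO-only control wells plus 3 SD, cut at about 18% in these data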;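 further: cells stimulated with 1 µM isoproterenol plus the PDE inhibitor Ro 20-1724; 0% = isoproterenol with DMSO and no NPY and 100% = 40 nM NPY; Y1 agonists lower the membrane potential dye signal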); conditions: HEK293 Y1-CNGC, at 3.6 µM, stronger effect = higher value
# [16] = blockers of isoproterenol-driven CNG channel signal – cell-based, HEK293-CNG parental, membrane potential fluorescence, counter-screen for NPY-Y2 potentiator project (AID 1703;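 active means inhibition above the control-well mean plus 3 SD of those wells, cut at about 22% in these data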;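 further: 0% = DMSO with isoproterenol and 100% = DMSO without isoproterenol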); conditions: isoproterenol cAMP, at 3.6 µM, stronger effect = higher value
# [17] = molecular target: Neuropeptide Y receptor type 2 (Homo sapiens) (UniProt P49146); assay: agonism at human Y2 receptor without NPY – cell-based, fluorescence, counter-screen for NPY-Y2 potentiator project (AID 1710;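 active means activation above the mean of solvent-only control wells plus 3 SD, cut at about 10% in these data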;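 further: cells stimulated by isoproterenol with no NPY added so direct agonism is tested; 0% = DMSO with isoproterenol alone and 100% = NPY at EC100 plus isoproterenol; agonism lowers probe fluorescence through less cAMP and CNG channel opening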); conditions: HEK293 Y2/CNGC cells, membrane potential fluorescence, agonist mode; at 3.6 µM; stronger effect = higher value
# [18] = system: transactivating tegument protein VP16 (Human herpesvirus 1); assay: compounds suppressing VP16-driven luciferase signal – cell-based, luminescence, single concentration, counter-screen for SRC2 inhibitor project (AID 652007; in the data active means inhibition above about 36%); conditions: cell-based VP16 transactivation luciferase reporter, at 8.9 µM, stronger effect = higher value
# [19] = molecular target: Nuclear receptor coactivator 2 (Homo sapiens) (UniProt Q15596); assay: inhibition of GAL4-SRC2 driven luciferase expression – cell-based, luminescence, HEK293, triplicate, confirmation (AID 652008;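 active means mean inhibition above 46.5%, the solvent-only control mean plus 3 SD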;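 further: 0% = DMSO-treated cells and 100% = Gossypol at 36 µM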); conditions: HEK293 GAL4-SRC2 luciferase reporter, at 8.9 µM, stronger effect = higher value
# [20] = molecular target: Insulin-degrading enzyme (Homo sapiens) (UniProt P14735); assay: cellular IDE Abeta-cleavage inhibition – fluorescence polarization, HEK cells, FAbetaB substrate, confirmation (AID 435028;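 active means mean inhibition across triplicate wells above the cutoff set by the earlier primary insulin-degrading enzyme screen, cut at about 16% in these data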;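 further: 0% = DMSO wells and 100% = 60 µM reference IDE inhibitor Ii1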); conditions: at 5.59 µM, stronger effect = higher value
# [21] = HEK cell viability loss – luminescence, cytotoxicity control for IDE inhibitor project (AID 449730; in the data active means inhibition above about 22%;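 further: 0% = vehicle wells and 100% = reference cytotoxic drug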); conditions: HEK293 cytotoxicity, ATP luminescence; at 5.59 µM; stronger effect = higher value
# [22] = molecular target: Photoreceptor-specific nuclear receptor (Homo sapiens) (UniProt Q9Y5X4); assay: retest of NR2E3-NCOR disrupting agonists – cell-based, luminescence, CHO-S two-hybrid, confirmation (AID 624378;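 active means average inhibition above a cutoff equal to the mean inhibition of all tested compounds plus one SD, cut at about 70% in these data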;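 further: 0% = DMSO in NR2E3 cells and 100% = DMSO in cells lacking NR2E3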); conditions: CHO-S mammalian two-hybrid NR2E3-NCOR, luciferase luminescence; at 3.98 µM; stronger effect = higher value
# [23] = nonselective effects on VP16 transactivation – cell-based, luminescence, CHO-S, high throughput, counter-screen for NR2E3 agonist project, confirmation (AID 624379;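 active means mean inhibition above a cutoff equal to the average over all tested compounds plus one standard deviation, cut at about 70% in these data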;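 further: 0% = DMSO with VP16-transfected cells and 100% = DMSO with cells lacking VP16; higher means less reporter light so more repression of VP16 activity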); conditions: CHO-S GAL4-VP16 luciferase reporter, at 3.98 µM, stronger effect = higher value
# [24] = VP16-driven transactivation reporter suppression – cell-based, luminescence, HEK293, counter-screen for COUP-TFII antagonist project (AID 687007; in the data active means inhibition above about 13%); conditions: HEK293 Gal4-VP16 luciferase reporter, at 8.5 µM, stronger effect = higher value
# [25] = molecular target: COUP transcription factor 2 (Homo sapiens) (UniProt P24468); assay: retest of COUP-TFII reporter suppressors – cell-based, luciferase reporter, HEK293, triplicate, confirmation (AID 687008;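 active means mean inhibition over three repeats above a set limit taken from the earlier primary screen, cut at about 38% in these data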;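 further: 100% = cells given the luciferase reporter alone without the COUP-TF2 vector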); conditions: HEK293 NGFI-A luciferase reporter, luminescence; at 8.5 µM; stronger effect = higher value
# Sequence of COUP transcription factor 2 (Homo sapiens) (P24468 whole entry, looked up): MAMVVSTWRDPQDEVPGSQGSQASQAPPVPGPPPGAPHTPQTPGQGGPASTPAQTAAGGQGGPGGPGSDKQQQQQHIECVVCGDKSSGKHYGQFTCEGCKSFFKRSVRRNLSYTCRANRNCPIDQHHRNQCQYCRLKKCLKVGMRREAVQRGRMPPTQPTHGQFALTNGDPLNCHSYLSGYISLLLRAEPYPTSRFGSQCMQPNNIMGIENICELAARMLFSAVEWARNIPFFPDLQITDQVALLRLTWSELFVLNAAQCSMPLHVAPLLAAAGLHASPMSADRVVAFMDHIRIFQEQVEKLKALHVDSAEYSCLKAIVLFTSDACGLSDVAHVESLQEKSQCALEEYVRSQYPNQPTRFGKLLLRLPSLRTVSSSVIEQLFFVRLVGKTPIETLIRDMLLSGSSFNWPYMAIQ
# Sequence of Oxysterols receptor LXR-beta (Homo sapiens) (P55055 whole entry, looked up, the tested form may be a part): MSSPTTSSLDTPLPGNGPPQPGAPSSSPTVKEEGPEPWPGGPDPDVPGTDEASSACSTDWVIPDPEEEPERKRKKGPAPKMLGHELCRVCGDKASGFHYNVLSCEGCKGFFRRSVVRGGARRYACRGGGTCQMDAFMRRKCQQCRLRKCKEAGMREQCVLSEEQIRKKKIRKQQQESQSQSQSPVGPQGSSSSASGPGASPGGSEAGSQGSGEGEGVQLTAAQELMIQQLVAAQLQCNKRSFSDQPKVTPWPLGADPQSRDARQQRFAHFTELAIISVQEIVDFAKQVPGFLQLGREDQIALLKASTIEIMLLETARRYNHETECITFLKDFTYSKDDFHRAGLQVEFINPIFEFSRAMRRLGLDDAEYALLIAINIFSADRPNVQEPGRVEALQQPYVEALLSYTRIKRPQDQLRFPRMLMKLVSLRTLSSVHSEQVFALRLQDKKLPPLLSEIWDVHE
# Sequence of Neuropeptide Y receptor type 2 (Homo sapiens) (P49146 whole entry, looked up): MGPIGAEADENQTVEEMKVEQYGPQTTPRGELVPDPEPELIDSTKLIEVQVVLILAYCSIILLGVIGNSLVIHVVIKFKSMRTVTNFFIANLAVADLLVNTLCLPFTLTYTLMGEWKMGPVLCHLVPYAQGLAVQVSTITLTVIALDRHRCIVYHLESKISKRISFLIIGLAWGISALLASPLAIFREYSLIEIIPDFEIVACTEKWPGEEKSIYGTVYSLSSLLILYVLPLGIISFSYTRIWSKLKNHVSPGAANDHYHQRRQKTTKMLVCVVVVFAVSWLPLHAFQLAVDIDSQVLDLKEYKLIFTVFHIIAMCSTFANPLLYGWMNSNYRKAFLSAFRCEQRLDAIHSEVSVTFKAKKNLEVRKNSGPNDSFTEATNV
# Sequence of Neuropeptide Y receptor type 1 (Homo sapiens) (P25929 whole entry, looked up): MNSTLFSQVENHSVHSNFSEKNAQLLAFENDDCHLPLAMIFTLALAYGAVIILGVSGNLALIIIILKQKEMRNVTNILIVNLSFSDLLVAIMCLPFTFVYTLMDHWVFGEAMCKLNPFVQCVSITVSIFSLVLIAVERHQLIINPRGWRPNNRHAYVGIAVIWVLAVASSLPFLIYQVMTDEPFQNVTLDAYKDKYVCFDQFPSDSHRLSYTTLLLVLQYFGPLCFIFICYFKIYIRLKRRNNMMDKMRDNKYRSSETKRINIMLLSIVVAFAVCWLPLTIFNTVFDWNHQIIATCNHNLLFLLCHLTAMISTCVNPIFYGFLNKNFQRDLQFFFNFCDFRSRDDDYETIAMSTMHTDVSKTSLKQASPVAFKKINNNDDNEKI
# Sequence of Insulin-degrading enzyme (Homo sapiens) (P14735 whole entry, looked up): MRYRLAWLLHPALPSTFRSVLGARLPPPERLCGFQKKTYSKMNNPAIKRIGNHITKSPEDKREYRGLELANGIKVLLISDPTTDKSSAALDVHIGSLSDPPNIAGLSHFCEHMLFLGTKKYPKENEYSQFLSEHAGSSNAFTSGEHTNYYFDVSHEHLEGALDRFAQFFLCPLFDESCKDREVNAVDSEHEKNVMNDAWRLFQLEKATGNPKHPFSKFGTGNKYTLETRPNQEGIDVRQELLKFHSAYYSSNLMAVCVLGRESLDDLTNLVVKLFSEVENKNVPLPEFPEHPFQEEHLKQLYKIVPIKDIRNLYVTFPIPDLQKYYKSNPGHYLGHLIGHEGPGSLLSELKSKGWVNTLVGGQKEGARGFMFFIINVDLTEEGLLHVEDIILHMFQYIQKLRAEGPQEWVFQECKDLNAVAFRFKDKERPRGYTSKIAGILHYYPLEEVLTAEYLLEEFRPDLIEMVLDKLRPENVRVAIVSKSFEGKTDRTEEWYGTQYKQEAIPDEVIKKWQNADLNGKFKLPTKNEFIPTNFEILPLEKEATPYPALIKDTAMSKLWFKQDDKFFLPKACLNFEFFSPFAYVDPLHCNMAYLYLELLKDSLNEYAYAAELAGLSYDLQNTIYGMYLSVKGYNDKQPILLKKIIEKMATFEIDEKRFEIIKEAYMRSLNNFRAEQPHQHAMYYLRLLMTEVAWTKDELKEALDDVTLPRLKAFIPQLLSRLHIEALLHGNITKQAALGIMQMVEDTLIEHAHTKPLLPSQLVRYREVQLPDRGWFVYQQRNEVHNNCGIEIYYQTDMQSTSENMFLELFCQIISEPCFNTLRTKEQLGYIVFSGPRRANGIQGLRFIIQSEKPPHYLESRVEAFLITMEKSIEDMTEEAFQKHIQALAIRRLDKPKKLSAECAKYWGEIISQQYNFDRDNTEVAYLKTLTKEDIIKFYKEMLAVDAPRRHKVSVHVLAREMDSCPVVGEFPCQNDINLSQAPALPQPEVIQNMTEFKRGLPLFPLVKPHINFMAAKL
# Sequence of Nuclear receptor coactivator 2 (Homo sapiens) (Q15596 whole entry, looked up, the tested form may be a part): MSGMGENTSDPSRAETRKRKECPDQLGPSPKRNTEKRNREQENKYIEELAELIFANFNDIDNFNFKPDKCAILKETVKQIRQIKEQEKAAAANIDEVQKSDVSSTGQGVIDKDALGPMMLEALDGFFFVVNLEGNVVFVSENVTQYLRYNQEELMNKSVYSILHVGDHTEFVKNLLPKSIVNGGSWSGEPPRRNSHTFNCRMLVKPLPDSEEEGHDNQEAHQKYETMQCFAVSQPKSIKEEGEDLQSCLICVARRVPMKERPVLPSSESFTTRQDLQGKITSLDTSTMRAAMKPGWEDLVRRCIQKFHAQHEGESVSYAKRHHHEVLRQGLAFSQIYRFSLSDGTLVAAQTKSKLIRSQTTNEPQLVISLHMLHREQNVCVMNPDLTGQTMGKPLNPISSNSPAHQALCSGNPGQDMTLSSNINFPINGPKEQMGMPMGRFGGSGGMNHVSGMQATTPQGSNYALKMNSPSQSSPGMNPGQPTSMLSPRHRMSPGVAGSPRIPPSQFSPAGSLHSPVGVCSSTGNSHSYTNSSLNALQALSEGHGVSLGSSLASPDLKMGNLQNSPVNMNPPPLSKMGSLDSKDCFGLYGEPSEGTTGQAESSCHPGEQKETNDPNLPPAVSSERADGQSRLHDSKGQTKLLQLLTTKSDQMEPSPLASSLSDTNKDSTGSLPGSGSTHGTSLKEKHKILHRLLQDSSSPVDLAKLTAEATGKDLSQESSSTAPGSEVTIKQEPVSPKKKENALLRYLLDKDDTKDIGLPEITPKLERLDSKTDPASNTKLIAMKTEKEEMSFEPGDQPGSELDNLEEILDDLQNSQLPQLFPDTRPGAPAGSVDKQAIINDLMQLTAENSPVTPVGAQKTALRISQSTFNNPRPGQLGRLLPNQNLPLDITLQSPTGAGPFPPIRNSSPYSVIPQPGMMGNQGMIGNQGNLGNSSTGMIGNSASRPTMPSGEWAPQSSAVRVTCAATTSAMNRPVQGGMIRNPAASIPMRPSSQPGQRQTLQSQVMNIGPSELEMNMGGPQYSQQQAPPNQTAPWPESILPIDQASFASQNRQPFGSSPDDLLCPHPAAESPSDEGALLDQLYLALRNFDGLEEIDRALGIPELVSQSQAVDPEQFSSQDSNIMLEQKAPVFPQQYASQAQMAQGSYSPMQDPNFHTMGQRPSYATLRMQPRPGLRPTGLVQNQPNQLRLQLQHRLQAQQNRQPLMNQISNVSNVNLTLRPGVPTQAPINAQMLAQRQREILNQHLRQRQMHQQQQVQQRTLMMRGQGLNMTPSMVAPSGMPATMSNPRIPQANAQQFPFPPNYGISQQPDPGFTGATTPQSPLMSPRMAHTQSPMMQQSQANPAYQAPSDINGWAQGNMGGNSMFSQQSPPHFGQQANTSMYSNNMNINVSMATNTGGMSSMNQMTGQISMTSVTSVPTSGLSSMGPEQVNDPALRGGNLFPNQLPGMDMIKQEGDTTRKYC
# Sequence of Photoreceptor-specific nuclear receptor (Homo sapiens) (Q9Y5X4 whole entry, looked up): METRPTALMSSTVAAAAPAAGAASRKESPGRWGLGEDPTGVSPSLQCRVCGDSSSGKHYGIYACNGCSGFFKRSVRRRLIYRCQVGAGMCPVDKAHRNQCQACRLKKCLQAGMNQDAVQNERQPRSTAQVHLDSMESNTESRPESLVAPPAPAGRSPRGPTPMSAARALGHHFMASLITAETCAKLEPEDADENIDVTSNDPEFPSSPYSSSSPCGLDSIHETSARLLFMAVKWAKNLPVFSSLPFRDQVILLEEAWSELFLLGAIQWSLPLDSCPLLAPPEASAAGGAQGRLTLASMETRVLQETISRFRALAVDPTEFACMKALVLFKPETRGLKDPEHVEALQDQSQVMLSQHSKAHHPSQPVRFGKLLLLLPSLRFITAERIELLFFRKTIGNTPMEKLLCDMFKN
smiles,measurement,setting,value
COc1ccc2nc(NC(=O)c3ccc(Br)s3)sc2c1,activation (% of control),[1],185% (active)
same,activation (% of control),[2],134% (active)
same,activation (% of control),[3],99.8%
Cc1cccc(N=Nc2c(O)[nH]c3ccc(F)cc23)c1,activation (% of control),[1],160% (active)
same,activation (% of control),[2],135% (active)
same,activation (% of control),[3],109%
CCOc1ccc2nc(C(=O)N3CCCC(C)C3)sc2c1 (stereo not given),activation (% of control),[1],217% (active)
same,activation (% of control),[2],133%
same,activation (% of control),[3],97.8%
same,activation,[4],1.14%
same,activation,[5],4.22%
COc1ccc(/C=N/Nc2nc3ccccc3o2)cc1OC,activation (% of control),[1],208% (active)
same,activation (% of control),[2],133%
same,activation (% of control),[3],108%
CCOC(=O)/C(C#N)=C/c1ccc(N2CCCCC2)cc1,activation (% of control),[1],155% (active)
same,activation (% of control),[2],140% (active)
same,activation (% of control),[3],108%
COc1ccc2nc(SCc3ccccc3)nc(C)c2c1,activation (% of control),[1],231% (active)
same,activation (% of control),[2],141% (active)
same,activation (% of control),[3],107%
same,activation,[4],1.78%
same,activation,[5],5.65% (active)
same,activation,[6],17.7% (active)
same,activation,[7],1%
CC1CN/C(=C\C(=O)c2ccc(Br)cc2)C(=O)N1 (stereo not given),activation (% of control),[1],250% (active)
same,activation (% of control),[2],117%
same,activation (% of control),[3],87.3%
O=C(Nc1ccc2c(c1)CCC2)c1ccc(Br)s1,activation (% of control),[1],236% (active)
same,activation (% of control),[2],137% (active)
same,activation (% of control),[3],114% (active)
same,activation,[4],2.03%
same,activation,[5],7.91% (active)
same,activation,[6],24.6% (active)
same,activation,[7],1.14%
CCNc1nc(-c2cc3ccccc3o2)cs1,activation (% of control),[1],131% (active)
same,activation (% of control),[2],121%
same,activation (% of control),[3],103%
same,activation,[4],2.08%
same,activation,[5],8.18% (active)
CC(=O)c1sc(NC(=O)c2ccc(C)cc2)nc1C,activation (% of control),[1],185% (active)
same,activation (% of control),[2],123%
same,activation (% of control),[3],94.7%
Cc1cc(C)c2nc(NC(=O)C3CCCO3)sc2c1 (stereo not given),activation (% of control),[1],209% (active)
same,activation (% of control),[2],138% (active)
same,activation (% of control),[3],195% (active)
same,activation,[4],1.55%
same,activation,[5],6.1% (active)
COc1ccc(CS(=O)/C(Cl)=C(/Cl)C(=O)Nc2ccc(OC)nc2)cc1 (stereo not given),activation (% of control),[1],335% (active)
same,activation (% of control),[2],67.4%
same,activation (% of control),[3],105%
same,inhibition,[8],97% (active)
same,inhibition,[9],63.7% (active)
c1ccc(Nc2nc(-c3ccncc3)cs2)nc1,activation (% of control),[1],243% (active)
same,activation (% of control),[2],126%
same,activation (% of control),[3],126% (active)
same,activation,[4],1.73%
same,activation,[5],8.34% (active)
same,activation,[6],16.8% (active)
same,activation,[7],0.86%
c1cnc(Nc2nc(-c3ccc4ccccc4c3)cs2)nc1,activation (% of control),[1],208% (active)
same,activation (% of control),[2],139% (active)
same,activation (% of control),[3],105%
COc1ccc(C2=Nc3cc(C)ccc3OC2)cc1,inhibition,[10],19.3%
same,inhibition,[11],-18.5%
same,inhibition,[12],-114%
CCCCOc1ccc(-c2nnc(-c3ccco3)o2)cc1,inhibition,[10],21.3%
same,inhibition,[11],-24.1%
same,inhibition,[12],-66.4%
CN(C)c1ccnc2sc(C(=O)c3ccccc3)c(N)c12,activation (% of control),[1],188% (active)
same,activation (% of control),[2],126%
same,activation (% of control),[3],109%
same,activation,[6],14.2% (active)
same,activation,[7],0.47%
CN(C)S(=O)(=O)c1ccc(NC(=O)COC(=O)c2n[nH]c3ccccc23)cc1,inhibition,[10],38.2%
same,inhibition,[11],1.2%
same,inhibition,[12],8.4%
same,activation,[13],-2.42%
same,activation,[14],-36%
same,activation,[15],-29.4%
same,inhibition,[16],-6.29%
same,activation,[17],4.88%
same,inhibition,[18],-4.93%
same,inhibition,[19],16%
O=C(Nc1ccc(NC(=O)c2cccs2)cn1)c1ccco1,inhibition,[10],20.3%
same,inhibition,[11],-29.5%
same,inhibition,[12],-92.3%
O=C(Nc1ccc2oc(-c3ccccc3F)nc2c1)c1ccco1,activation (% of control),[1],204% (active)
same,activation (% of control),[2],137% (active)
same,activation (% of control),[3],104%
same,activation,[6],11.9% (active)
same,activation,[7],0.57%
CC(C)OCCCNc1ncnc2c1[nH]c1ccc(F)cc12,inhibition,[10],78.6% (active)
same,inhibition,[11],33.4% (active)
same,inhibition,[12],31.1% (active)
same,inhibition,[20],17.2% (active)
same,inhibition,[21],75.2% (active)
same,inhibition,[22],96.7% (active)
same,inhibition,[23],81.3% (active)
same,inhibition,[24],-32.6%
same,inhibition,[25],63.3% (active)
Cc1cc(NC(=O)c2cc(-c3cccs3)on2)nn1Cc1ccc(Cl)cc1,inhibition,[10],46.6% (active)
same,inhibition,[11],8.43%
same,inhibition,[12],0.57%
CCN(CC)c1ccc(/C=N/Nc2nc(C)cc(=O)[nH]2)cc1,inhibition,[10],37.2%
same,inhibition,[11],-2%
same,inhibition,[12],-4.6%
CCCCCc1ccc(-c2ccc(C(=O)O)cc2)nc1,inhibition,[10],22.4%
same,inhibition,[11],-6.17%
same,inhibition,[12],-71.4%
Cc1ccc(-c2cc(C(=O)N/N=C/C=C/c3ccco3)c3ccccc3n2)cc1C,inhibition,[10],-39.2%
same,inhibition,[11],12.6%
same,inhibition,[12],-40.9%
O=C(Nc1nc2ccccc2s1)c1ccc2c(c1)OCO2,inhibition,[10],41.7%
same,inhibition,[11],10.6%
same,inhibition,[12],-93.8%
